Sampled rows, rich in hits. Any-hit rate of the full collection: about 2.1%.
ClpP mod = qHTS Assay for Activators of ClpP. ATP-dependent Clp protease proteolytic subunit (Bacillus subtilis (strain 168)), P80244. 340,000 tested, 1.9% active. Potency, µM (highest dose often 57.5 µM), for inactives: at the highest dose activity change, negative = active. purified B. subtilis ClpP, FRET peptide cleavage, 20 min; active = well fitted falling curve with a large enough effect; inconclusive = small, poorly fitted or top-dose-only effect; inactive = no such curve, though single readings can be large or run the other way; also: potency is read from the fitted curve at half-maximal effect; the source files actives as falling curves though it sought activators and does not explain the sign; nearly all actives have a fitted effect of over 65% in size
Target sequence (P80244 whole entry, looked up): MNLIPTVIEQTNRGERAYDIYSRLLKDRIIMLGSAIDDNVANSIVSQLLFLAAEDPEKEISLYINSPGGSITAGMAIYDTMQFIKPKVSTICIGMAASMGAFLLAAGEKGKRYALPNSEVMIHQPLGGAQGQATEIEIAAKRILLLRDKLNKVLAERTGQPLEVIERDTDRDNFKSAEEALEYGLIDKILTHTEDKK
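Buffer: 100 mM Tris/HCl pH8, 100 mM KCl, 0.05% low protease BSA, 2.5% glycerol, 0.01% Tween-20. ClpP 10 microg/mL final; 20 min RT; delta FRET normalized to ADEP and DMSO controls.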
uPA surface inh = blocks generation of uPA at the cell surface. AID 540303. cell surface uPA generation assay, qHTS. 330,000 tested, 0.31% active. Potency, µM (series often up to 38.3 µM), for the others: top-dose activity change, negative = inhibition, actives largely listed as inhibitors; active = well fitted inhibition curve with a large enough effect; inconclusive = small, poorly fitted or top-dose-only effect; inactive = no such curve, though single readings can be large or run the other way; tested in mouse RAW 264.7 cells; also: potency is read from the fitted curve at half-maximal effect; % is scaled to controls: 0 for no effect and ±100 for the full control effect; nearly all actives have a fitted effect of over 55% in size
p53 reactivator = mutant p53 re-activation in reporter cells; 320,000 tested, 0.063% active; H1299 p53-A138V BP100-luciferase reporter, luminescence, 24 h; Potency, µM (top dose mostly 92.2 µM), for the others: top-dose activity change, positive = activation, usual class: activators; AID 504706; also: potency is read from the fitted curve at half-maximal effect; % of control where 0% means no effect; nearly all actives have a fitted effect of over 45% in size
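H1299 (p53-null), stable ts p53-A138V + BP100-Luc; 1000 cells/well, Opti-MEM/10% FBS; cpd 4 pt, 1:5; 24 h, 37 deg C, 5% CO2; detection reagent 10 min RT; luminescence.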
Mito fusion yeast = blocks mitochondrial division or promotes mitochondrial fusion; Potency, µM (series often up to 46.1 µM), for inactives: top-dose growth rescue (activation), most hits filed as activators; AID 485298; S. cerevisiae fusion-defective mutant growth rescue, CellTiterGlo 48 h; 320,000 tested, 0.23% active; also: potency is read from the fitted curve at half-maximal effect; % of control where 0% means no effect; nearly all actives have a fitted effect of over 45% in size
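Compounds are tested for their ability to restore growth of mitochondrial fusion-defective yeast strains at non-permissive 37C in YPEG medium over 48 hours. Viability is quantified by luciferase luminescence.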
B2AR arrestin = beta2AR (human) beta-arrestin recruitment activity; Potency, µM (series often up to 46.1 µM), inactives show at the top dose activation, usual class: activators; 330,000 tested, 0.02% active; beta-arrestin recruitment to beta2AR, cell-based reporter;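 also: potency is read from the fitted curve at half-maximal effect; 0% = DMSO controls and full agonism = EC100 isoproterenol or metaproterenol; nearly all actives have a fitted effect of over 65% in size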
Target sequence (P07550 whole entry, looked up): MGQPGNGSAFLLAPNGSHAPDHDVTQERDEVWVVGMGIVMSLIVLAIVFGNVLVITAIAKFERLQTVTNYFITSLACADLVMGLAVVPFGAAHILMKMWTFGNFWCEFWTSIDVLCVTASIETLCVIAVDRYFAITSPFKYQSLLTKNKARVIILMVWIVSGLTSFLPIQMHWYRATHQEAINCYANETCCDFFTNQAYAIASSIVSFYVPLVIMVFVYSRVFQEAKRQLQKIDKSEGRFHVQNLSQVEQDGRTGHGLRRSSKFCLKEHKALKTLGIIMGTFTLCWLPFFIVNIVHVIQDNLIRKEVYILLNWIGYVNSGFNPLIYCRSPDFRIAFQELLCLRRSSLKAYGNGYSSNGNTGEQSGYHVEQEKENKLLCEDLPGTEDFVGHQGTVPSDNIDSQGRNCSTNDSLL
Giardia kill = kills Giardia lamblia; AID 540267; 340,000 tested, 0.15% active; Giardia lamblia trophozoite viability; activity change, % at 7.66 µM, hits read low; in the data active = activity change below about -80%; inconclusive = between about -30% and that limit;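 also: parasites exposed to compound for two days anaerobically before the ATP read; % is scaled to controls: 0 for no effect and ±100 for the full control effect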
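Trophozoite viability was measured as ATP-dependent luminescence, read 15-30 min after reagent addition. Before that, parasites at 100 cells/well were exposed to compounds for 48 h, anaerobically, at 37 deg C.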
Numbers without * were called inactive; ? = inconclusive; · = no result given; ! = a repeat was not active. Unless noted, calls follow the shape of the dose curve; as a rule, active = well fitted curve in the direction sought with a large enough effect; inconclusive = small, poorly fitted or top-dose-only effect, or another doubt; inactive = no such curve, though single readings can be large; an effect the other way counts as inactive or inconclusive.

SMILES	ClpP mod	uPA surface inh	p53 reactivator	Mito fusion yeast	B2AR arrestin	Giardia kill
COCCCn1c(C)cc(C(=O)COC(=O)C23CC4CC(CC(O)(C4)C2)C3)c1C	28µM*	-6%	?	6%	0%	6
COc1ccc(N2CCN(C(CNC(=O)c3cccs3)c3ccco3)CC2)cc1 (centres undefined)	16µM*	29%	7%	1%	0%	-5
COc1ccccc1CCn1cnc2c3cc(C)ccc3n(C)c2c1=O	35µM*	3%	-2%	-1%	-1%	8
Cc1cccc(NC(=O)Cn2c(=O)n(CCCS(=O)(=O)C3CCCCC3)c(=O)c3ccccc32)c1	-3%	·	·	·	·	·
COc1ccc(CC(=O)Nc2c(C(=O)Nc3ccc(F)cc3)oc3ccccc23)cc1OC	-20%	·	·	·	·	·
COC(=O)c1sccc1-c1ccc(/C=N/OCc2c(Cl)cccc2Cl)o1	5µM*	-4%	-4%	2%	0%	7
O=C(COC(=O)CCCN1C(=O)c2cccc3cccc(c23)C1=O)Nc1cccc(C(F)(F)F)c1	28µM*	5%	-7%	-7%	0%	21
Cc1ccc(C(NC(=O)CN2C(=O)NC3(CCCC3)C2=O)c2ccccc2)cc1 (centres undefined)	0%	2%	-6%	0%	0%	?
O=C(Cc1ccccc1)Nc1ccc(Br)c(Cl)c1	-2%	3%	5%	14µM*	-1%	-11
Cn1c(=O)c2c(O)c(Cc3ccccc3)c(=O)[nH]c2n(C)c1=O	0%	4%	7%	20µM*	0%	-24
O=C(CNc1cccc(S(=O)(=O)N2CCOCC2)c1)Nc1cccc(Br)c1	28µM*	0%	-7%	2%	0%	7
CCc1nnc(NC(=O)c2ccc(NS(=O)(=O)c3ccccc3)cc2)s1	28µM*!	·	-3%	0%	0%	10
O=C(c1ccc2c(c1)OCO2)C1CCCN(Cc2cccn2-c2cccnc2)C1 (centres undefined)	35µM*	11%	-3%	3%	0%	10
CCc1ccc2c(CN3CCN(S(=O)(=O)c4ccccc4F)CC3)cc(=O)oc2c1	·	-8%	-2%	·	0%	13
Nc1nc2ccccc2n1/N=C/c1ccc([N+](=O)[O-])s1	-1%	-5%	24%	11µM*	0%	?
COc1cc(NC(C)=O)c2ncccc2c1[N+](=O)[O-]	22µM*	-4%	3%	14%	0%	1
CC1CC=CC2C1C(=O)N(Cc1ccccc1)C2c1ccc(-c2ccoc2)cc1F (centres undefined)	·	·	·	·	·	-16
COc1ccccc1C(=O)Nc1ccccc1C(=O)OCc1cc(=O)n2ccsc2n1	-5%	·	·	·	·	·
Cc1cccc(CNC(=O)Cn2c(-c3cccs3)cc3ccccc32)c1	14µM*	·	·	·	·	·
Cc1cccc(C(c2sc3nc(-c4ccco4)nn3c2O)N2CCN(Cc3ccccc3)CC2)c1 (centres undefined)	0%	·	·	·	·	·
CCOC(=O)c1[nH]c(C)c(CCC(=O)Nc2ccccc2C(=O)OC)c1C	-5%	·	·	·	·	·
CN1CCN(C(c2ccc(F)cc2)c2sc3nc(-c4ccco4)nn3c2O)CC1 (centres undefined)	-1%	·	·	·	·	·
CC1CCC(=C(C#N)c2nc(-c3cc4ccccc4oc3=O)cs2)CC1 (centres undefined)	3.5µM*	7%	?	25%	0%	7
COc1cc(Cl)c(NC2=CC(=O)C(=O)c3ccccc32)c(OC)c1	-1%	3.2µM*	3%	7%	0%	-12
O=C(c1ccc2c(c1)N(Cc1cccc(Cl)c1)C(=O)c1ccccc1S2(=O)=O)N1CCC(Cc2ccccc2)CC1	-1%	·	·	·	·	·
SMILES	ClpP mod	uPA surface inh	p53 reactivator	Mito fusion yeast	B2AR arrestin	Giardia kill
CCC(=O)Nc1ccc(-c2cc(-c3ccccc3)nc(-c3ccc(NC(=O)CC)cc3)n2)cc1	?	-1%	-7%	-1%	0%	3
CCOc1ncccc1C(=O)Nc1cc(S(=O)(=O)N2CCCCC2)ccc1Cl	32µM*	3%	12%	0%	-1%	12
CCN(Cc1ccccc1)C(=O)Cn1c(=O)n(-c2cccc(C)c2)c(=O)c2c1c1cc(C)ccc1n2C	4%	·	·	·	·	·
COc1cccc(CNC(=O)CCNS(=O)(=O)c2ccc3c(c2)CCCC(=O)N3)c1	2%	·	·	·	·	·
CCCOc1ccc(CCC(=O)N/N=C/c2ccc([N+](=O)[O-])o2)cc1	3%	?	3%	1%	-1%	-88*
CC1Cc2ccccc2C[N+]1(C)CC(=O)c1cccc([N+](=O)[O-])c1 (centres undefined)	-4%	·	·	·	·	·
COc1cccc(CN2CCC2(C)C(=O)Nc2cccc(Oc3ccccc3)c2)c1F (centres undefined)	-6%	·	·	·	·	·
Cc1cccn2c(=O)c3cc(C(N)=S)c(=N)n(CCCOC(C)C)c3nc12	16µM*	-3%	-10%	4%	0%	-14
CC(C)c1ccc(C(O)P(=O)(OC2CCCCC2)OC2CCCCC2)cc1 (centres undefined)	1%	-2%	0%	13µM*	0%	-10
CCOc1ccc(-n2nc(CO)c(C(=O)NCc3ccc(Cl)cc3)n2)cc1	7.1µM*	·	·	·	·	·
CCOC(=O)c1c(NC(=O)C2COc3ccccc3O2)sc2c1CCN(Cc1ccccc1)C2 (centres undefined)	25µM*	10%	30%	11%	0%	-1
Cc1cc(C(=O)Nc2ccc3ccccc3c2)c(C)o1	·	-1%	25µM*	11%	0%	-11
N#Cc1nc(-c2ccco2)oc1N1CCN(C(c2ccccc2)c2ccccc2)CC1	6.3µM*	-1%	-2%	22%	0%	-7
Cc1ccc(OCc2ccc(-c3nc(C#N)c(N4CCC(C)CC4)o3)o2)cc1	4%	·	·	·	·	·
CC(NC(=O)C1CCCC1)C1CC2CCC1C2 (centres undefined)	28µM*	7%	2%	0%	-2%	-9
CCN(CC)CCNC(=O)c1cn(CCOC)c(=O)c2c1c1ccccc1n2C	4%	3%	-2%	-5%	0%	3
O=C1Cc2ccccc2C(c2ccc(Br)cc2)N1 (centres undefined)	-1%	-2%	-5%	2%	0%	0
CCOc1cc2[nH]c(=O)n(CCCCCC(=O)NC3CCCC3)c(=O)c2cc1OCC	4%	-2%	2%	-1%	-1%	-12
O=C(NCc1cccnc1)c1ccccc1NS(=O)(=O)c1ccccc1	?	1%	-11%	2%	0%	11
COc1ccc(N2CCN(C(CNS(=O)(=O)c3c(C)cc(C)cc3C)c3ccco3)CC2)cc1 (centres undefined)	-21%	·	·	·	·	·
